# Screening data deposited in PubChem by National Center for Advancing Translational Sciences (NCATS).
# Rab9 promoter act = activators of Rab9 promoter. Huh7 Rab9 promoter-luciferase reporter, luminescence, 24 h. Potency, µM (doses to about 9.22 µM), for the others: at the top dose activation, negative = inhibition, usual class: activators. actives 2.8% (n = 320,000). AID 485297; note: % of control where 0% means no effect; nearly all actives have a fitted effect of over 60% in size
#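 Huh7 cells stably carrying Rab9 promoter–luciferase reporter, plated 1500 cells/well, compound added after 2 h and incubated 24 h at 37 °C; luciferase luminescence then read after 10 min with detection reagent.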
# ELG1 genotox = inducers of genotoxicity in HEK293T ELG1-luciferase cells; HEK293T ELG1-luciferase reporter, luminescence, 16 h; Potency, µM (doses to about 46 µM), for inactives: at the top dose activity change, positive = activation, hits mostly activators; actives 1.3% (n = 330,000); AID 504466; note: % of control where 0% means no effect; nearly all actives have a fitted effect of over 60% in size
#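 Genotoxicity was scored as increased ELG1-luciferase reporter signal, measured by ONE-Glo luminescence (30 min, room temperature). Compound or vehicle exposure of the HEK293T reporter cells lasted 16 hr at 37°C.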
# NPC1 prom act = NPC1 promoter activation; Potency, µM (highest dose often 9.22 µM), for inactives: top-dose activation, most hits filed as activators; AID 485313; actives 2.4% (n = 320,000); Huh7 NPC1 promoter luciferase reporter, 24 h; note: % of control where 0% means no effect; nearly all actives have a fitted effect of over 60% in size
#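 Quantitative HTS used a cell-based reporter: Huh7 cells stably bearing the NPC1 promoter upstream of luciferase were treated with compounds for 24 h, and promoter activation was read as luminescence.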
# SMN2 splice enh = enhancers of SMN2 splice variant expression; HEK293 SMN2-luciferase splicing reporter, luminescence, 30-36 h; Potency, µM (series often up to 46.1 µM), inactives show at the top dose activity change, positive = activation, usual class: activators; actives 2.8% (n = 210,000); note: % of control where 0% means no effect; nearly all actives have a fitted effect of over 55% in size
#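 HEK293 cells carry an SMN2 minigene-luciferase reporter in which exon 7 inclusion puts luciferase in frame. Cells were seeded at 2000 cells/well, attached for 10-12 hours, then exposed to compounds for 30-36 hours at 37C before ONE-Glo luminescence.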
# KinaseGlo FLuc = Kinase-Glo luciferase inhibition (counter-screen); AID 1379; Q27757; Potency, µM (series often up to 38.3 µM), without a hit: at the top dose activity change, negative = inhibition, most hits filed as inhibitors; Kinase-Glo luciferase, ATP luminescence, 8 min; actives 0.28% (n = 200,000); note: % is set by controls: 0 for no effect and ±100 for the full control effect; nearly all actives have a fitted effect of over 60% in size
#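 Recombinant Kinase-Glo luciferase, 10 uM ATP (linear range), luciferin; imidazole pH 7.2 / KCl / MgCl2 / Tween / BSA buffer; 8 min RT; luminescence.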
# FLuc modulator = firefly luciferase modulation, counter-screen for miR-21 project | purified FLuc, Km substrates, luminescence inhibition | AID 588342 | Potency, µM (doses to about 57.5 µM), for inactives: at the highest dose activity change, negative = inhibition, actives largely listed as inhibitors | actives 6.9% (n = 360,000) | P08659;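 note: plate controls were vehicle for no effect and reference inhibitor for full effect; nearly all actives have a fitted effect of over 55% in size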
# Target sequence (P08659 whole entry, looked up): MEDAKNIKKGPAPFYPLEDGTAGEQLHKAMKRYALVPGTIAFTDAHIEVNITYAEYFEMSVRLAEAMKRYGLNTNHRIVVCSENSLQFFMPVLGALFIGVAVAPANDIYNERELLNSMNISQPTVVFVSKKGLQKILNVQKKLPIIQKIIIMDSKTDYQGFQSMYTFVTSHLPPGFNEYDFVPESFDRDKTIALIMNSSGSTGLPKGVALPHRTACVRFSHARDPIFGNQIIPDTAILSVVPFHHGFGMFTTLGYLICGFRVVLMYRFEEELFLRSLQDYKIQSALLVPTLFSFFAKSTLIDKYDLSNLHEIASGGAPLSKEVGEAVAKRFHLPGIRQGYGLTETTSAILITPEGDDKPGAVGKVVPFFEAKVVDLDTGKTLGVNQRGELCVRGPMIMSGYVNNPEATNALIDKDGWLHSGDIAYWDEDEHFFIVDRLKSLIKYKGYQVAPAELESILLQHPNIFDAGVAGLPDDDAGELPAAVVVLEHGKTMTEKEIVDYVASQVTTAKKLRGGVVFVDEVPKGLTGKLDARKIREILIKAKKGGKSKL
#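 Purified P. pyralis luciferase, 10 nM final, with Km-level 10 uM D-luciferin and 10 uM ATP in 50 mM Tris acetate pH 7.5, 10 mM Mg acetate, 0.01% Tween-20, 0.05% BSA; 6-point qHTS titration about 60 µM downward; luminescence read.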
# * hit, by the source's call; ? = inconclusive; nt = not tested or not shown; [ ] = remark or other dose. Sampled rows, rich in hits. Any-hit rate of the full collection: about 7.5%. Calls come from the whole dose curve; as a rule, active = well fitted curve in the direction sought with a large enough effect; inconclusive = small, poorly fitted or top-dose-only effect, or another doubt; inactive = no such curve, though single readings can be large; an effect the other way counts as inactive or inconclusive. Potency is the fitted concentration of half-maximal effect.
SMILES,Rab9 promoter act,ELG1 genotox,NPC1 prom act,SMN2 splice enh,KinaseGlo FLuc,FLuc modulator
N/C(=N\OC(=O)c1ccccc1Cl)c1ccc(Cl)cc1,?,2.59µM*,19.8%,15.8µM*,-2.9%,1.35µM*
Cc1ccccc1OCc1nnc(SCC(=O)Nc2ccc(N3CCOCC3)cc2)n1C,5.5%,13.2%,5.1%,nt,nt,?
Cc1ccc(NN=C2c3ccccc3-c3ccccc32)cc1,?,?,?,27.4%,-0.7%,15.1µM*
Cc1ccc(S(=O)(=O)Nc2ccc3c(c2)CCCN3C(=O)c2cccs2)cc1,nt,nt,nt,nt,nt,-18.7%
Cc1ccc(/C=C/C(=O)Nc2ccccc2C(N)=O)cc1,1.41µM*,?,2.82µM*,3.55µM*,-21.7%,0.849µM*
O=C(Nc1nc2c(s1)CCCC2)c1ccc(N2C(=O)CCC2=O)cc1,?,?,?,nt,nt,19µM*
C=CCn1c(/N=C/c2ccc3c(c2)OCO3)nc2ccccc21,-1.8%,0.7%,-0.3%,10.4%,-24.1%,6.75µM*
COc1cccc(/C=C2\SC(=S)N(CCCC(=O)Nc3ccc(C(=O)O)cc3)C2=O)c1,-13.4%,1.1%,-3.4%,nt,nt,21.3µM*
CCN(CC)S(=O)(=O)c1cccc(C(=O)Nc2sc3c(c2C#N)CCC(C)C3)c1 (configuration not stated),nt,nt,nt,11.2%,nt,?
COc1cccc(-c2cc(C(=O)O)[nH]n2)c1,-6.8%,0.8%,-2.3%,11.5%,-0.8%,-19.1%
COc1ccccc1N1CCN(C(=O)c2cn(C)c3ccc(S(=O)(=O)N(C)C4CCCCC4)cc3c2=O)CC1,nt,nt,nt,6.1%,nt,4.4%
COc1ccccc1OCCSc1nc2ccccc2n1CCC(=O)O,-2.1%,6.1%,1.5%,nt,nt,26.9µM*
Cc1cccc(NC(=O)CSc2nc3c(oc4ccccc43)c(=O)n2-c2ccccc2)c1C,nt,nt,nt,0.8%,nt,-6.6%
Cc1ccc(NC(=O)/C(C#N)=C\c2ccc(Cl)cc2Cl)cc1C,nt,nt,nt,-14.8%,nt,-18.6%
COc1ccc(/C=N\NC(=O)O)cc1,nt,nt,nt,-7.1%[9.22 µM],-4.7%[7.66 µM],nt
CCC1CCCCN1C(=O)CSc1nnc(-c2cccc(Cl)c2)o1 (configuration not stated),12.6%,18.4µM*,28.2%,?,3.5%,?
O=C(NNC(=O)c1cc(-c2ccccc2)nc2ccccc12)c1csc(N2CCOCC2)n1,4.6%,-15.7%,-3.6%,nt,nt,?
Cc1ccnc(NC(=S)NC(=O)/C=C/c2ccccc2)c1,?,11.0%,?,14.7%,-1.9%,-18.8%
COc1ccc(CNCCCC(=O)Nc2c(Cl)ccc(C)c2Cl)cc1OC,1.8%,-4.8%,-0.9%,nt,nt,0.9%
COc1ccccc1-c1cc(C(=O)NCc2ccc(Cl)cc2)no1,4.7%,3.5%,-3.4%,-8.0%,-4.3%,?
CN1C=CC(=C2C(=O)c3ccccc3C2=O)C=C1,0.355µM*,2.91µM*,0.447µM*,12.6µM*,?,3.01µM*
Cc1nc(C)c(-c2csc(NCc3ccccc3)n2)s1,9.9%,8.8%,24.0%,-39.6%,-0.3%,?
Oc1ccc(-c2nccc(-c3ccc(F)cc3)n2)cc1,?,?,?,nt,nt,13.5µM*
Cn1cnnc1SCC(=O)c1cc2ccccc2o1,-0.8%,0.6%,-1.0%,6.0%,1.6%,-3.4%
O=C(O)c1ccc(CO)o1,nt,nt,nt,-1.2%,nt,nt
SMILES,Rab9 promoter act,ELG1 genotox,NPC1 prom act,SMN2 splice enh,KinaseGlo FLuc,FLuc modulator
O=C(CCC(=O)OCC(=O)c1ccc(Cl)cc1)NC1CCCCC1,2.4%,-0.6%,-0.6%,-2.0%,-5.5%,-15.7%
N/C(Cc1ccc(Cl)cc1Cl)=N\OC(=O)c1ccccc1,1.8%,0.4%,-0.3%,-3.8%,0.4%,-18.8%
Cn1c(=O)n(C)c2cc(/C=C3/SC(=O)N(CC(=O)N4CCOCC4)C3=O)ccc21,-4.4%,?,-1.1%,6.8%,-0.6%,-23.4%
COc1n[nH]c(C(=O)Nc2nc3ccccc3s2)c1[N+](=O)[O-],?,16.4µM*,?,11.2µM*,-1.3%,15.1µM*
Cn1c(C(=O)NCCc2ccccc2)cc2sc(Cl)cc21,nt,nt,nt,2.82µM*,nt,1.2µM*
CC(C)COc1ccc(C(=O)Nc2onc3c2CCCC3)cc1,nt,nt,nt,18.6%,nt,0.338µM*
O=C(Nc1ccc(NC(=O)c2cccs2)cc1Cl)c1ccco1,?,?,?,nt,?,-5.0%
CCCCNc1c(-c2cccc(SC(C)CC)c2)nc2ccc(Cl)cn12 (configuration not stated),nt,-1.9%,nt,nt,nt,nt
O=C(CCN1C(=O)/C(=C/c2ccc(Cl)cc2)SC1=S)Nc1cccc(C(=O)O)c1,-2.6%,-4.1%,1.8%,nt,nt,15.1µM*
CN(C(=O)c1ccc(COc2ccccc2Cl)o1)c1ccccc1,-6.5%,-1.4%,19.8%,nt,nt,-4.5%
CC(=O)Nc1ccc(-c2cc(C(=O)O)c3ccccc3n2)cc1,0.5%,-1.5%,-3.0%,nt,nt,3.38µM*
C/C(=N/OCc1ccc(Br)cc1)c1ccccn1,2.51µM*,4.61µM*,3.98µM*,14.1µM*,-9.0%,3.01µM*
CC(=O)NCCNc1ncnc2ccc(-c3ccc(C(=O)N(C)C)cc3)cc12,nt,nt,nt,10.4%,0.6%,nt
COc1ccc(/C=N/NC(=O)c2ccccc2NC(=O)c2ccco2)c(OC)c1,0.6%,1.6%,4.6%,nt,nt,5.36µM*
c1ccc(OCCn2c(-c3ccco3)nc3ccccc32)cc1,17.7%,6.2%,17.9%,13.0%,1.8%,?
N=C(N)SCc1ccc(Cl)cc1Cl (tested in a mixture with another compound),nt,nt,nt,-0.6%[9.22 µM],-2.6%[7.66 µM],nt
NC(=O)c1ccc(-c2ccc(Br)cc2)o1,7.8%,?,6.9%,3.4%,-1.9%,19µM*
COc1ccccc1NC(=O)c1oc2ccccc2c1NC(=O)c1ccco1,0.0%,7.1%,-2.1%,-25.0%,-2.6%,-0.8%
O=C(OCc1ccc(COC(=O)c2cccnc2Cl)cc1)c1cccnc1Cl,-7.0%,-3.5%,-4.6%,-4.1%,-2.1%,?
COCCCNC(=O)CSc1nc2cc3c(cc2c(=O)n1CCCCCC(=O)NCc1ccc(OC)cc1)OCO3,nt,nt,nt,nt,nt,-7.8%
CCn1ccc(C(=O)Nc2ccc(N(C)C(C)=O)cc2)n1,?,?,21.8%,17.7%,-14.5%,?
COc1ccc(-c2noc(CN(C)C3CCOCC3)n2)cc1,1.6%,9.0%,1.4%,nt,2.2%,1.1%
O=C(/C=C/c1ccco1)Nc1cccnc1,?,?,?,?,-28.2%,19µM*
Cc1cc(OCC(=O)Nc2ccc(Br)cc2)cc2c1C(=O)CC(C)(C)O2,-6.0%,-8.4%,-6.6%,nt,nt,-13.1%
COC(=O)Cn1ncn2c(cc3oc(C)cc32)c1=O,2.51µM*,?,?,?,-1.7%,15.1µM*
